According to PubChem BioAssay (NCI):
About 83,000 compounds went through this panel and 20% of them were active in at least one assay; those are over-represented in the sample as a whole.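 Compound tested at a single concentration for 48 hours in 96-well plates; a percent growth value below 10 was scored as active.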 The source made the active and inactive calls. *1 amine or outer side, *2 acyl side, *3 side chain or, on linkers, in order; H or OH if unused. Where a SMILES comes first, the peptide text is derived from it. [ ]: non-standard residue; d: D form. The star is where a group is joined. X5 = CCC(=O)CC1CC(C)CC(C(=O)[*:2])N1[*:1]; X4 = CCCCCCCCC(C)C(=O)*; Aib = CC(C)(N)C(=O)O; X6 = CC(CN(C)CCO)N*

Key:
Experiment in all cases: NCI-60 one-dose screen, 48 h (100 = growth as untreated, 0 = no growth, -100 = all killed)
Settings in all cases: 10 µM unless noted
SR leukemia = system: SR leukemia
OVCAR-8 ovarian = system: OVCAR-8 ovarian
OVCAR-5 ovarian = system: OVCAR-5 ovarian
OVCAR-4 ovarian = system: OVCAR-4 ovarian
SK-OV-3 ovarian = system: SK-OV-3 ovarian
IGROV1 ovarian = system: IGROV1 ovarian
OVCAR-3 ovarian = system: OVCAR-3 ovarian
NCI/ADR-RES ovarian = system: NCI/ADR-RES ovarian
HS 578T breast = system: HS 578T breast
RPMI-8226 leukemia = system: RPMI-8226 leukemia

Measured: growth

S=c1[nH]c2cc(Cl)ccc2s1
inactive: SR leukemia 106% | OVCAR-8 ovarian 103% | OVCAR-5 ovarian 98.6% | OVCAR-4 ovarian 106% | SK-OV-3 ovarian 102% | IGROV1 ovarian 105% | OVCAR-3 ovarian 102% | NCI/ADR-RES ovarian 105%

O=[N+]([O-])c1ccc(C2N(Cc3ccc(Cl)cc3)CCN2Cc2ccc(Cl)cc2)cc1
inactive: SR leukemia 64.8% | OVCAR-8 ovarian 91% | OVCAR-5 ovarian 89.6% | OVCAR-4 ovarian 102% | SK-OV-3 ovarian 90.1% | IGROV1 ovarian 85.9% | OVCAR-3 ovarian 91.3% | HS 578T breast 102% | NCI/ADR-RES ovarian 87.6%

O=C(Cc1nc2cc(Cl)c(Cl)cc2nc1CC(=O)c1cccnc1)c1cccnc1
inactive: RPMI-8226 leukemia 45.1% | OVCAR-8 ovarian 77.6% | OVCAR-5 ovarian 103% | OVCAR-4 ovarian 83.9% | SK-OV-3 ovarian 94.7% | IGROV1 ovarian 73.6% | OVCAR-3 ovarian 78.5% | HS 578T breast 76% | NCI/ADR-RES ovarian 76.4%

C/C(=N\NC(=S)N1CC2CCC(CC2)C1)c1ccccn1
active: SR leukemia -10.1% | OVCAR-4 ovarian -41.2% | IGROV1 ovarian 5.07% | OVCAR-3 ovarian -17.7%
inactive: OVCAR-8 ovarian 18.2% | OVCAR-5 ovarian 24.5% | SK-OV-3 ovarian 18.9% | HS 578T breast 16.3% | NCI/ADR-RES ovarian 12.6%

CCCCCCCCC(C)C(=O)N1CCCC1C(=O)N1C(CC(=O)CC)CC(C)CC1C(=O)NC(C)C(=O)NC(C)(C)C(=O)NC(C)(C)C(=O)NC(C(=O)NC(C)C(=O)NC(C)(C)C(=O)NC(C)(C)C(=O)NC(C)CN(C)CCO)C(C)CC (stereo not given) (X4-P[X5]A[Aib][Aib]IA[Aib][Aib]-X6; configuration not given here)
active: SR leukemia -44.2% | OVCAR-5 ovarian -82.2% | OVCAR-4 ovarian -12.9% | SK-OV-3 ovarian -23.8% | IGROV1 ovarian -60.3% | OVCAR-3 ovarian -54.6% | NCI/ADR-RES ovarian -36.9%

COc1ccc(C(Cn2ccnc2)Sc2ccc(Cl)c(Cl)c2)cc1 (stereo not given)
inactive: SR leukemia 97.4% | OVCAR-8 ovarian 91% | OVCAR-5 ovarian 91.3% | OVCAR-4 ovarian 79.6% | SK-OV-3 ovarian 86.4% | IGROV1 ovarian 59.3% | OVCAR-3 ovarian 89.7% | HS 578T breast 112% | NCI/ADR-RES ovarian 69.1%

CCOC(=O)c1c(C)[nH]c2ccc(O)cc12
inactive: SR leukemia 101% | OVCAR-8 ovarian 97.6% | OVCAR-5 ovarian 130% | OVCAR-4 ovarian 107% | SK-OV-3 ovarian 99.2% | OVCAR-3 ovarian 105% | HS 578T breast 92% | NCI/ADR-RES ovarian 101%

Nc1ccc(-c2ccc(N)c(S(=O)(=O)O)c2)cc1S(=O)(=O)O
inactive: SR leukemia 153% | OVCAR-8 ovarian 116% | OVCAR-5 ovarian 116% | OVCAR-4 ovarian 108% | SK-OV-3 ovarian 103% | IGROV1 ovarian 120% | OVCAR-3 ovarian 108% | HS 578T breast 113% | NCI/ADR-RES ovarian 114%

OC(Cc1cc(CC(O)(C(F)(F)F)C(F)(F)F)nc(CC(O)(C(F)(F)F)C(F)(F)F)c1)(C(F)(F)F)C(F)(F)F
active: SR leukemia 4.85% | OVCAR-8 ovarian 9.71% | OVCAR-4 ovarian 6.38% | SK-OV-3 ovarian -16.8% | OVCAR-3 ovarian -3.61% | HS 578T breast 5.53% | NCI/ADR-RES ovarian 3.76%
inactive: OVCAR-5 ovarian 16.1%

CC(C)c1ccc(C(=O)OC2CCCC2)cc1
inactive: SR leukemia 105% | OVCAR-8 ovarian 113% | OVCAR-5 ovarian 101% | OVCAR-4 ovarian 106% | SK-OV-3 ovarian 107% | IGROV1 ovarian 103% | OVCAR-3 ovarian 99.3% | HS 578T breast 101% | NCI/ADR-RES ovarian 99.9%

N#C/C(=N\Nc1ccc(Cl)cc1)C(=O)C1CC1
inactive: RPMI-8226 leukemia 44.4% | OVCAR-8 ovarian 63.3% | OVCAR-5 ovarian 91.9% | OVCAR-4 ovarian 31.2% | SK-OV-3 ovarian 65.6% | IGROV1 ovarian 54.2% | OVCAR-3 ovarian 39.8% | HS 578T breast 23.7% | NCI/ADR-RES ovarian 79.8%

O=C1C=CC(=O)N1c1ccccc1
active: OVCAR-3 ovarian 1.28%
inactive: SR leukemia 45.2% | OVCAR-8 ovarian 99.5% | OVCAR-5 ovarian 96.4% | SK-OV-3 ovarian 109% | IGROV1 ovarian 105% | HS 578T breast 103% | NCI/ADR-RES ovarian 97.7%

Nc1cc(-c2ccccc2)ccc1O
inactive: SR leukemia 28.7% | OVCAR-8 ovarian 62.7% | OVCAR-5 ovarian 104% | OVCAR-4 ovarian 91.4% | SK-OV-3 ovarian 113% | IGROV1 ovarian 115% | NCI/ADR-RES ovarian 88.4%

CCC(=O)c1cc([N+](=O)[O-])c(Br)s1
active: SR leukemia -19.5%
inactive: OVCAR-5 ovarian 99% | OVCAR-4 ovarian 109% | SK-OV-3 ovarian 95.8% | IGROV1 ovarian 105% | OVCAR-3 ovarian 82.4% | NCI/ADR-RES ovarian 105%

Cc1cc(C(N)=O)cc(C)c1C(=O)OCCCl
inactive: SR leukemia 89.6% | OVCAR-8 ovarian 102% | OVCAR-5 ovarian 108% | OVCAR-4 ovarian 103% | SK-OV-3 ovarian 105% | OVCAR-3 ovarian 99.5% | HS 578T breast 97% | NCI/ADR-RES ovarian 107%

O=C(c1ccccc1)C(O)C(Br)(CBr)c1ccccc1 (stereo not given)
inactive: SR leukemia 59.3% | OVCAR-8 ovarian 93.2% | OVCAR-5 ovarian 99.6% | OVCAR-4 ovarian 90.8% | SK-OV-3 ovarian 114% | IGROV1 ovarian 90.9% | OVCAR-3 ovarian 89.7% | NCI/ADR-RES ovarian 91.6%

O=C(c1ccccc1)c1cc2ccccc2oc1=O
inactive: SR leukemia 107% | OVCAR-8 ovarian 96.9% | OVCAR-5 ovarian 102% | OVCAR-4 ovarian 95.2% | SK-OV-3 ovarian 100% | IGROV1 ovarian 64.8% | OVCAR-3 ovarian 107% | HS 578T breast 90.6% | NCI/ADR-RES ovarian 100%

CCOC(=O)/C(=C\c1ccc2ccccc2c1)P(=O)(OCC)OCC
active: SR leukemia -19.4%
inactive: OVCAR-5 ovarian 56.9% | OVCAR-4 ovarian 62% | SK-OV-3 ovarian 113% | IGROV1 ovarian 56% | OVCAR-3 ovarian 27.4% | HS 578T breast 16.7% | NCI/ADR-RES ovarian 10.4%

Cc1cc(I)nc2ccccc12
inactive: SR leukemia 107% | OVCAR-8 ovarian 107% | OVCAR-5 ovarian 100% | OVCAR-4 ovarian 112% | SK-OV-3 ovarian 109% | IGROV1 ovarian 104% | OVCAR-3 ovarian 130% | NCI/ADR-RES ovarian 109%

CCCCCCCCCCCCCCCc1ccc(C(=O)C[n+]2ccccc2)cc1
inactive: OVCAR-4 ovarian 34.9%
active: RPMI-8226 leukemia -62.2% | OVCAR-8 ovarian -46.7% | OVCAR-5 ovarian -44.1% | SK-OV-3 ovarian -50.7% | OVCAR-3 ovarian -93.1% | HS 578T breast -37.3% | NCI/ADR-RES ovarian -21.5%

CCN1/C(=C/C(C)=C/c2sc3ccc4ccccc4c3[n+]2CC)Sc2ccc3ccccc3c21
active: RPMI-8226 leukemia -58.1% | OVCAR-8 ovarian -68.7% | OVCAR-5 ovarian -91.7% | OVCAR-4 ovarian -76.9% | SK-OV-3 ovarian -99% | IGROV1 ovarian -88.4% | OVCAR-3 ovarian -94.5% | HS 578T breast -66.8% | NCI/ADR-RES ovarian -19.3%

c1ccc2sc(SSN3CC4CCC(CC4)C3)nc2c1
inactive: RPMI-8226 leukemia 111% | OVCAR-8 ovarian 106% | OVCAR-5 ovarian 112% | OVCAR-4 ovarian 102% | SK-OV-3 ovarian 108% | OVCAR-3 ovarian 150% | HS 578T breast 92.7% | NCI/ADR-RES ovarian 108%

Cc1nn(CCO)c(C)c1N=[N+]([O-])c1c(C)nn(CCO)c1C
active: RPMI-8226 leukemia -35% | OVCAR-3 ovarian -88.1%
inactive: OVCAR-8 ovarian 79% | OVCAR-5 ovarian 83.6% | OVCAR-4 ovarian 13.7% | SK-OV-3 ovarian 115% | HS 578T breast 103% | NCI/ADR-RES ovarian 96.1%

COc1ccc(NC(=O)/C(=C/N2C(=O)/C(=C/c3ccc(OC)c(OC)c3)NC2=S)C(C)=O)cc1
inactive: RPMI-8226 leukemia 76.6% | OVCAR-5 ovarian 99.3% | OVCAR-4 ovarian 85.1% | SK-OV-3 ovarian 55.9% | IGROV1 ovarian 74.7% | OVCAR-3 ovarian 79% | HS 578T breast 40.7% | NCI/ADR-RES ovarian 77.6%

CCCCCCCCCCCC[S+](C)CC(=O)[O-] (stereo not given)
inactive: OVCAR-8 ovarian 45.5% | OVCAR-5 ovarian 56.5% | OVCAR-4 ovarian 48.1% | SK-OV-3 ovarian 41.3% | IGROV1 ovarian 12.8% | OVCAR-3 ovarian 57.6% | HS 578T breast 36.7% | NCI/ADR-RES ovarian 99.8%

CCC1CCCCN1C(=S)N/N=C(\C)c1ccccn1 (stereo not given)
inactive: OVCAR-5 ovarian 30.1%
active: OVCAR-8 ovarian 9.93% | OVCAR-4 ovarian -50.2% | SK-OV-3 ovarian 8.27% | IGROV1 ovarian 2.61% | OVCAR-3 ovarian -18.9% | HS 578T breast -3.92% | NCI/ADR-RES ovarian 5.77%

Nc1nc2ncc(CNc3ccc(C(=O)NC(CCC(=O)NC(CCC(=O)NC(CCC(=O)NC(CCC(=O)NC(CCC(=O)O)C(=O)O)C(=O)O)C(=O)O)C(=O)O)C(=O)O)cc3)nc2c(=O)[nH]1 (stereo not given)
inactive: RPMI-8226 leukemia 112% | OVCAR-8 ovarian 101% | OVCAR-5 ovarian 110% | OVCAR-4 ovarian 111% | SK-OV-3 ovarian 101% | OVCAR-3 ovarian 118% | HS 578T breast 90.1% | NCI/ADR-RES ovarian 119%

O=C(c1ccccc1)c1ccc(O)c2ncccc12
inactive: OVCAR-5 ovarian 68% | OVCAR-4 ovarian 15.4% | SK-OV-3 ovarian 49.8% | IGROV1 ovarian 17% | HS 578T breast 52.7%
active: OVCAR-8 ovarian 8.06% | OVCAR-3 ovarian -36.7% | NCI/ADR-RES ovarian 2.55%
